# UBC9 SUMO inh = blocks human SUMOylation mediated by UBC9; hit rate 0.36% among 290,000; inhibition, % at 35 µM; P63279; HTRF SUMOylation assay, SAE1/SAE2 + UBC9, in vitro; in the data active means inhibition above about 50%, passing the limit was not always enough; inconclusive means no clear call, values can overlap the other calls
# Target sequence (P63279 whole entry, looked up): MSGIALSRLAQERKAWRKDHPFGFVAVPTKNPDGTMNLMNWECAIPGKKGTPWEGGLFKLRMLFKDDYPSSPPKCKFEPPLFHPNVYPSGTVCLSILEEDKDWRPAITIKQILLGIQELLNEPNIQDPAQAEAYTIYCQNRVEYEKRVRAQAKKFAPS
# PfM18AAP inh = PfM18AAP enzyme inhibition | hit rate 1.2% among 290,000 | recombinant PfM18AAP, H-Glu-NHMec fluorogenic cleavage | inhibition, % at 7.35 µM;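 active means inhibition above the campaign mean inhibition over all tested compounds plus 3 SD, cut at about 28% in these data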;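 further: 0% = plate median of test compound wells and 100% = 2 mM ZnCl2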
# G6PDH CS = counter-screen for G6PDH assay hits: L. mesenteroides G6PDH inhibition; Purified L. mesenteroides G6PDH, diaphorase/resazurin coupled fluorescence, 45 min; inhibition, % at 5 µM; hit rate 0.12% among 200,000; AID 1020; in the data active means inhibition above about 50%
# HDAC3 inh = inhibitors of human histone deacetylase 3 | inhibition, % at 8.3 µM | AID 2718 | recombinant HDAC3, fluorogenic peptide/trypsin coupled, fluorescence | hit rate 0.15% among 320,000 | O15379; in the data active means inhibition above about 26%, passing the limit was not always enough; inconclusive means no clear call, values can overlap the other calls
# PHOSPHO1 inh = inhibitors of human PHOSPHO1 phosphatase; Q8TCT1; inhibition, % at 13.3 µM; recombinant PHOSPHO1, absorbance phosphatase assay; hit rate 1.1% among 290,000; AID 1565; in the data active means inhibition above about 60%
# Target sequence (Q8TCT1 whole entry, looked up): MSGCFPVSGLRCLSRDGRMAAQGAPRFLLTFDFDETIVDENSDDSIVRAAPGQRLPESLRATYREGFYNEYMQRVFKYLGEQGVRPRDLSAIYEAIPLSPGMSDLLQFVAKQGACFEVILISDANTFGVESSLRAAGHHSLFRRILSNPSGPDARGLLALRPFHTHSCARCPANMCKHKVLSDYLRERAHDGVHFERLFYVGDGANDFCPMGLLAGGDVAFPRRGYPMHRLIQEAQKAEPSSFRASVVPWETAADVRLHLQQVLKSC
# p97 ATPase inh = inhibitors of human p97 ATPase. P55072. recombinant p97 ATPase, Kinase-Glo ATP luminescence, 3 h. inhibition, % at 8 µM. hit rate 0.42% among 220,000. AID 1481; in the data active means inhibition above about 15%;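 further: 0% = DMSO vehicle and 100% = wells lacking enzyme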
# The depositor's hits bear a star; ? = inconclusive; · = no result shown. This is a sample that favours compounds with a hit; in the whole collection about 2.5% have one here.
SMILES,UBC9 SUMO inh,PfM18AAP inh,G6PDH CS,HDAC3 inh,PHOSPHO1 inh,p97 ATPase inh
Cc1cccc(NC(=S)NC(=O)c2oc3ccccc3c2C)n1,3.6,-5.9,·,-0.5,-26.1,·
CC(NC(=O)C1CCN(S(=O)(=O)c2cccs2)CC1)c1cccc(Cl)c1 (configuration not stated),·,·,·,-4.1,·,·
CCNc1nc(SCC(N)=O)nc2sc3c(c12)CCN(C)C3,12.2,28.6*,·,·,-7.8,·
N#Cc1c2n(c3c(=S)nc[nH]c13)CCCCC2,19.0,-12.3,4.5,9.4,95.9*,3.7
CC(=O)C(Sc1nn(C)c(=S)s1)C(=O)Nc1ccccc1 (configuration not stated),12.3,13.5,1.9,2.3,97.5*,5.6
O=C(CNc1cc(S(=O)(=O)N2CCOCC2)ccc1NCC1CCCO1)Nc1cccc(F)c1 (configuration not stated),-18.2,29.1*,·,2.2,23.3,·
Cc1c(NC(=O)[C@@H](NC(=O)c2ccc(Cl)c([N+](=O)[O-])c2)C(C)C)c(=O)n(-c2ccccc2)n1C,·,·,·,0.0,·,·
CC(C)N(Cc1cnn(C)c1)C(=O)C1CCC(=O)N(CCc2cccc(F)c2)C1 (configuration not stated),-1.9,3.0,·,-1.3,61.0*,·
O=C(COC(=O)c1cccs1)NC1CCCC1,17.5,-1.7,·,-6.5,18.4,·
COc1ccc(C2NC(=O)C(C#N)=C(S)N2c2ccc(C)cc2)cc1OC (configuration not stated),10.6,6.7,4.6,5.4,57.8,3.3
O=C(COC(=O)CCc1nc2ccccc2c(=O)[nH]1)Nc1ccc(Cl)cn1,0.6,1.2,·,·,74.5*,-8.9
O=S(=O)(c1ccc(N2CCOCC2)c(Cl)c1)N1CCOCC1,4.9,-3.6,·,-1.3,10.3,·
CCCn1c2ccccc2c2nnc(SC(CC)C(=O)Nc3sc4c(c3C#N)CCCC4)nc21 (configuration not stated),9.7,12.2,11.1,7.5,61.3*,-4.2
CCOCCCNC(=S)NCCNc1nc2c(C)cccc2cc1C#N,16.9,-11.9,22.5,-12.0,61.0*,-7.0
Cn1c(CSc2nc3ccccc3s2)nc2ccccc21,2.1,6.2,-3.7,-0.9,7.1,-2.7
O=C(COC(=O)c1cc2ccccc2cc1O)Nc1cccnc1Cl,1.8,0.0,0.5,5.0,-2.4,5.9
Cc1cc(C(=O)CSc2nnc(-c3ccc(F)cc3)o2)c(C)n1CC1COc2ccccc2O1 (configuration not stated),11.4,2.1,-2.6,?,91.1*,2.4
COc1ccc(C(=O)n2nc(-c3ccco3)nc2N)cc1OC,23.6,4.1,4.1,·,-14.5,-0.7
C=CCNC(=S)NNC(=O)c1csc(C)c1CC,15.7,13.0,-4.1,7.4,81.2*,3.5
Cc1ccc(CN2CCc3[nH]c(=S)[nH]c(=O)c3C2)cc1,17.5,19.7,·,-10.0,6.8,·
C#CCOC(=O)c1ccccc1C(=O)OCC#C,25.0,-7.8,12.0,-3.3,16.3,0.7
O=C(NCc1ccco1)c1cccn2c(=O)c3cc4ccccc4cc3nc12,77.8*,20.4,34.6,·,100.1*,-0.1
Cc1cc(C(=O)CSc2nnc(-c3ccc(F)cc3)o2)c(C)n1CC1CCCO1 (configuration not stated),20.4,8.1,4.3,3.8,100.2*,0.4
O=C(CC(C(=O)O)c1cccc(Cl)c1Cl)c1ccccc1 (configuration not stated),-0.9,4.1,·,-6.3,0.8,·
Cc1ccc(-n2c(Cn3nc(C(F)(F)F)cc3C)n[nH]c2=S)cc1,10.8,5.7,3.5,4.5,80.9*,-3.1
SMILES,UBC9 SUMO inh,PfM18AAP inh,G6PDH CS,HDAC3 inh,PHOSPHO1 inh,p97 ATPase inh
CCOC(=O)C(O)(NC(=O)c1cccnc1)C(F)(F)F (configuration not stated),12.2,4.2,0.9,41.8*,1.0,-2.5
CN(C(=O)CSc1nnc(Cc2cccc3ccccc23)n1N)C1CCS(=O)(=O)C1 (configuration not stated),21.5,-1.4,7.7,6.1,88.2*,3.1
NC(=O)CC(NC(=O)Cc1ccc(Br)cc1)c1ccc(NCCc2ccccc2F)c([N+](=O)[O-])c1 (configuration not stated),62.8*,·,·,-2.4,25.1,·
CC(=O)c1sccc1NC(=O)CC(C)(C)CC(=O)O,-3.1,-1.1,·,9.1,32.2,-2.0
CCc1ccc(OCC(=O)Nc2nnc(C3CCCC3)s2)cc1,-3.2,-0.2,·,-0.9,34.4,·
S=c1[nH]c2ccccc2n1Cc1ccccc1,-0.6,14.3,·,-0.9,-65.1,·
CCC(=O)N1CCc2cc(S(=O)(=O)NCCC(=O)NCc3ccccc3Cl)ccc21,14.3,10.2,·,?,39.9,·
COc1ccc(CCC(=O)N2CCN(C(=O)c3ccccc3)CC2)cc1,14.6,-9.3,·,-7.4,28.3,·
CCOC(=O)C1=C(COC(=O)c2ccco2)NC(=O)NC1CC (configuration not stated),·,·,·,-1.0,·,·
c1c2c(cc3sc(N4CCOCC4)nc13)OCO2,6.5,-15.0,7.9,-1.7,93.4*,-9.0
O=C1/C(=C\c2ccc(O)c(O)c2)SC(=S)N1Cc1ccccc1,40.3,47.6*,·,-12.1,39.4,·
CC(=O)c1ccc(NC(=O)CSc2nnc(-c3ccco3)c(-c3ccco3)n2)cc1,89.6*,12.4,37.9,4.3,17.9,10.2
S=c1[nH]nc(CSc2nc3ccccc3s2)o1,-1.3,8.1,-1.7,-4.3,105.3*,3.8
O=C(Nc1ccc(S(=O)(=O)Nc2nccs2)cc1)c1cccc(N2C(=O)c3ccccc3C2=O)c1,28.8,-8.1,8.4,4.1,-3.1,3.3
Cn1c(-c2sc3ccccc3c2Cl)n[nH]c1=S,19.1,13.6,-8.3,0.4,94.5*,-5.3
CCCCNC(=O)c1ccc2nc(-c3ccco3)c(-c3ccco3)nc2c1,29.9,1.8,-28.1,8.6,-9.0,4.8
Cc1cccn2c(=O)c3cc(C(=O)NCc4ccco4)c(=N)n(C4CCCCC4)c3nc12,23.8,17.8,·,-71.2,46.2,·
CN(C)c1ccc(NC(=S)NC23CC4CC(CC(C4)C2)C3)cc1,-15.4,9.6,·,-0.7,16.1,·
O=C(c1cccc(F)c1)n1nnc2ccccc21,12.3,2.4,4.4,0.0,-11.1,4.1
COc1cc2[nH]c(=S)n(Cc3ccco3)c(=O)c2cc1OC,18.8,4.5,1.9,3.7,68.6*,4.2
CC(OC(=O)C1CCN(c2ccc(C(F)(F)F)cn2)CC1)C(=O)Nc1cccc([N+](=O)[O-])c1 (configuration not stated),·,·,·,13.8,·,·
O=C(Nc1c(F)cccc1F)C1CCN(C(=O)c2cccs2)CC1,1.1,-9.3,·,-0.5,1.5,·
c1ccc(-c2nc(CSc3nnnn3-c3ccccc3)cs2)cc1,9.5,-9.5,5.5,1.2,14.4,-1.1
O=C(CSc1nnnn1-c1ccc(Cl)cc1)NC1CCS(=O)(=O)C1 (configuration not stated),·,·,·,-2.7,·,·

# High-throughput results: PubChem BioAssay, several laboratories
